The target of one assay is Albumin (Bos taurus) (UniProt P02769). Put plainly: bovine serum albumin binders on microarray, profiling panel, artefact control for SMM control protein annotation, biochemical, small-molecule microarray, Alexa647 label, 635/667 nm fluorescence (AID 1118).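 Note: score merges 667 nm emission intensity and signal-to-noise per printed compound spot.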 Particulars: BSA-A647 binding, fluorescence 635 nm, higher = more signal.
The nature of assay [1]: small-molecule microarray binders of probe aXIP, primary screen, biochemical, NeuroSMM set, 635/667 nm fluorescence (AID 1119).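 Note: probe is the protein aXip251-270 applied at 1 µg/mL to compound-printed slides; binding of probe to printed compounds measured as 667 nm fluorescence plus signal to noise.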 The note with it: higher = more signal, called active from +8 up or from −8 down.
Assay [2] in a line: small-molecule binders of probe aNOTCH3, primary screen, biochemical, small-molecule microarray, 635/667 nm fluorescence (AID 1120).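 Note: probe is a biotin-tagged antibody raised against NOTCH3 rather than NOTCH3 protein; score merges spot fluorescence near 667 nm with spot signal to noise.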 The note with it: higher = more signal.
Assay [3] in a line: small-molecule binders of probe aNOTCH2, primary screen, biochemical, small-molecule microarray, 635/667 nm fluorescence (AID 1121).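 Note: score merges feature fluorescence read at 667 nm with its signal to noise.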 Particulars: higher = more signal.
For assay [4], the target named is Carbonic anhydrase 2 (Homo sapiens) (UniProt P00918). Description: CAII small-molecule binders, profiling panel, biochemical, small-molecule microarray, Alexa647-labelled CAII (AID 1122). The note with it: CAII-A647 binding fluorescence, higher = more signal.
A short description of assay [5]: COS7 lysate on small-molecule microarray, probe aHis, 635 nm (AID 1123).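 Note: z-score combines 667nm fluorescence intensity with signal-to-noise per printed compound spot.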 The note with it: COS7 cell lysate, fluorescence, higher = more signal.
Assay [6] in a line: compound binding in COS7 lysate, probe aLAP1, primary screen, cell lysate, small-molecule microarray (AID 1124).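 Note: lysate comes from COS7 cells expressing LAP1 and is applied at 0.3 µg/mL; score merges spot fluorescence near 667 nm with signal-to-noise over triplicate slides.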 The note with it: probe aLAP1, fluorescence, higher = more signal.
A further assay has as its system Sam68 (KHDRBS1). Put plainly: Sam68 small-molecule binders, primary screen, biochemical, small-molecule microarray, 635 nm fluorescence (AID 1125).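 Note: score merges 667 nm channel intensity with signal to noise over triplicate slides.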 Particulars: small-molecule microarray binding, higher = more signal.
In assay [7] the test system is Chordin-like protein 2 (CHRDL2). Description: CHRDL2 small-molecule binders, primary screen, biochemical, small-molecule microarray, 635 nm fluorescence (AID 1126).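 Note: printed compound slides probed with Chrdl2 protein at 4 µg/mL for 1 h at 4 C; score merges 667 nm emission intensity with signal to noise over three replicate slides.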 Particulars: small-molecule microarray binding, fluorescence 635 nm; higher = more signal.
For assay [8], the target named is Concanavalin-A (Canavalia ensiformis) (UniProt P02866). Description: ConA small-molecule binders, primary screen, artefact control for SMM control protein annotation, biochemical, small-molecule microarray, Alexa647 label, 635 nm (AID 1127).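 Note: z combines 667 nm emission intensity with signal-to-noise across three replicate slides.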 Particulars: ConA-A647 binding fluorescence, higher = more signal.
A short description of assay [9]: anti-His antibody binders, primary screen, artefact control for SMM control protein annotation, biochemical, small-molecule microarray, 635 nm fluorescence (AID 1128).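 Note: score merges feature fluorescence with signal-to-noise for each printed compound spot.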 The note with it: anti-His Alexa647 antibody binding, higher = more signal.
In assay [10] the test system is Human papillomavirus type 1a E7 protein (residues 1-88). Description: HPV1a E7 small-molecule binders, primary screen, biochemical, small-molecule microarray, residues 1-88, 635 nm (AID 1129). The note with it: small-molecule microarray binding, fluorescence 635 nm; higher = more signal.
Assay [11] addresses Focal adhesion kinase 1 (Homo sapiens) (UniProt Q05397). Description: small-molecule microarray binders of FAK, primary screen, biochemical, 635/667 nm fluorescence, BSA, DTT (AID 1130).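 Note: composite of spot emission at 667 nm and signal to noise over triplicate slides.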 The note with it: PTK2 binding, 635 nm fluorescence, higher = more signal.
The subject of assay [12] is Fibrinogen (Alexa647-labelled). Put plainly: fibrinogen binders on compound microarrays, profiling panel, artefact control for SMM control-protein annotation, biochemical, small-molecule microarray, 635/667 nm fluorescence (AID 1131).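 Note: z-score merges 667 nm fluorescence with per-spot signal-to-noise over triplicate slides.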 The note with it: fibrinogen-A647 binding fluorescence, higher = more signal.
The target in assay [13] is Follistatin (Homo sapiens) (UniProt P19883). Put plainly: follistatin binders on small-molecule microarrays, primary screen, biochemical, small-molecule microarray, 635/667 nm fluorescence (AID 1132). Particulars: FST binding, 635 nm fluorescence, higher = more signal.
In assay [14] the target is Fibroblast growth factor 2 (Homo sapiens) (UniProt P09038). Description: FGF2 binders on small-molecule microarrays, primary screen, biochemical, small-molecule microarray, 635/667 nm fluorescence (AID 1133). Particulars: small-molecule microarray binding, FGF2, fluorescence 635/667; higher = more signal.
Assay [15] in a line: mitochondrial membrane potential change in A549 cells, profiling panel, cell-based, JC-1 fluorescence, basal, 24 h, 100 nL (AID 1138).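 Note: A549 lung adenocarcinoma cells under basal conditions with no added stimulus; test concentration not given here.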 The note with it: higher = more signal.
The subject of another assay is Lefty1. Description: Lefty1 binders on small-molecule microarrays, primary screen, biochemical, small-molecule microarray, 635/667 nm fluorescence (AID 1139). Particulars: small-molecule microarray binding, fluorescence 635/667; higher = more signal.
In assay [16] the test system is wheat germ agglutinin (Triticum aestivum), Alexa647-labelled. Description: wheat germ agglutinin binders on compound microarrays, profiling panel, artefact control for SMM control-protein annotation, biochemical, small-molecule microarray, 635/667 nm fluorescence (AID 1140).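 Note: score merges 667 nm feature emission with signal to noise over triplicate slides.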 Particulars: WGA-A647 binding, 635 nm fluorescence, higher = more signal.
Assay [17] has as its target Luciferin 4-monooxygenase (Photinus pyralis) (UniProt P08659). Put plainly: firefly luciferase enzyme inhibitors, primary screen, biochemical, luminescence, purified enzyme, 2006 set (AID 1141).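 Note: cell-free assay with purified firefly luciferase at 100 ng per well in PBS; test concentration not given here.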 Particulars: SteadyGlo luminescence, 30 min, higher = more signal, called active from +8 up or from −8 down.

Composite z-score, composite Z-score and z-score data for five molecules are collected here from PubChem BioAssay.

Molecules are shown by their SMILES. Activity calls are given as the source filed them.

Chain of Focal adhesion kinase 1 (Homo sapiens) (Q05397 whole entry, looked up): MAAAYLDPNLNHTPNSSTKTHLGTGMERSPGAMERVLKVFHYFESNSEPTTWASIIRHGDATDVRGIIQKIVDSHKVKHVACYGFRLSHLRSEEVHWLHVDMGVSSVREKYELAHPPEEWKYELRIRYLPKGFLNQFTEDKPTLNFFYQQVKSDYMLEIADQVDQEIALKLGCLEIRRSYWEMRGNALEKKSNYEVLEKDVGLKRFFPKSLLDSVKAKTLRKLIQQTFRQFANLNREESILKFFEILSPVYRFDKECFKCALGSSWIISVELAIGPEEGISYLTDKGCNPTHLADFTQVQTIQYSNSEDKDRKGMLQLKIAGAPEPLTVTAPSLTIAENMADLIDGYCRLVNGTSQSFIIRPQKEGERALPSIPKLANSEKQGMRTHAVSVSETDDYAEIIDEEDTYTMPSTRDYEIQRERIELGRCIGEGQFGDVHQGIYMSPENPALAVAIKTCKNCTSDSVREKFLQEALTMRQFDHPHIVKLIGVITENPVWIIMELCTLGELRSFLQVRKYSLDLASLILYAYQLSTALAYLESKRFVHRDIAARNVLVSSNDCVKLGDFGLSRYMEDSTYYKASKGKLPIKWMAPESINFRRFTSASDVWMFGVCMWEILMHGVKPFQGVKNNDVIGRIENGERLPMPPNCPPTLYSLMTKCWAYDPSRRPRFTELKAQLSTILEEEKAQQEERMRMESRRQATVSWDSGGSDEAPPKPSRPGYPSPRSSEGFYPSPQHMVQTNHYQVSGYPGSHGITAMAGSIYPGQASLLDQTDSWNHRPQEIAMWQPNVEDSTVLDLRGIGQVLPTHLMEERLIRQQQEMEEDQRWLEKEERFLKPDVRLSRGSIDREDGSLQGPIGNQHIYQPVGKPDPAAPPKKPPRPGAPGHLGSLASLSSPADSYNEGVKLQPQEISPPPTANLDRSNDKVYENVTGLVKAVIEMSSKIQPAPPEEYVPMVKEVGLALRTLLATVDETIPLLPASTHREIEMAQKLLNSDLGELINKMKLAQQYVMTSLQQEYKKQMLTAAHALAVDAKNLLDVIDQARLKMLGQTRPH
Chain of Luciferin 4-monooxygenase (Photinus pyralis) (P08659 whole entry, looked up): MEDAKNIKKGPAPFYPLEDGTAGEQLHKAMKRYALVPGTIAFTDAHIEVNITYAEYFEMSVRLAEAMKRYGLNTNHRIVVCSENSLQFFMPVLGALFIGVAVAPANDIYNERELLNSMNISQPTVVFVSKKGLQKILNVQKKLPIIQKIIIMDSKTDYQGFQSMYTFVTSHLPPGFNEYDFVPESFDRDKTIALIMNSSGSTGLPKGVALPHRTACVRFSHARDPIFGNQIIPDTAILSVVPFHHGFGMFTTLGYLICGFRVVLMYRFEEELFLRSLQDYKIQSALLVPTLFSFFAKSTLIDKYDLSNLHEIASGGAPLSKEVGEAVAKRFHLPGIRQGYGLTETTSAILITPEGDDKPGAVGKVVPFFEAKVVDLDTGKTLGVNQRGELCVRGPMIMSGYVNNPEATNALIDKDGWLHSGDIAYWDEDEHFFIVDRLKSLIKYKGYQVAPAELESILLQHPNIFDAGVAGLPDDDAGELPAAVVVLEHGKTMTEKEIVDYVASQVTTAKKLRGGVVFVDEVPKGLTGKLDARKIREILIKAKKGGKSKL
Chain of Concanavalin-A (Canavalia ensiformis) (P02866 whole entry, looked up): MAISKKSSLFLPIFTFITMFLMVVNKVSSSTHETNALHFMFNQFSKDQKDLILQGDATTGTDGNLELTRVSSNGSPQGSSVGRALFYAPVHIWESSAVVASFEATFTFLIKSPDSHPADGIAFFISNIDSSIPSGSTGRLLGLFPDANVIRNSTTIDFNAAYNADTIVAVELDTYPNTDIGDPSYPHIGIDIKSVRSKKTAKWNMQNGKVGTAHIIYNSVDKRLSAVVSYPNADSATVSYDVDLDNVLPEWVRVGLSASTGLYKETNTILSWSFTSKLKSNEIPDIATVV
Chain of Albumin (Bos taurus) (P02769 whole entry, looked up): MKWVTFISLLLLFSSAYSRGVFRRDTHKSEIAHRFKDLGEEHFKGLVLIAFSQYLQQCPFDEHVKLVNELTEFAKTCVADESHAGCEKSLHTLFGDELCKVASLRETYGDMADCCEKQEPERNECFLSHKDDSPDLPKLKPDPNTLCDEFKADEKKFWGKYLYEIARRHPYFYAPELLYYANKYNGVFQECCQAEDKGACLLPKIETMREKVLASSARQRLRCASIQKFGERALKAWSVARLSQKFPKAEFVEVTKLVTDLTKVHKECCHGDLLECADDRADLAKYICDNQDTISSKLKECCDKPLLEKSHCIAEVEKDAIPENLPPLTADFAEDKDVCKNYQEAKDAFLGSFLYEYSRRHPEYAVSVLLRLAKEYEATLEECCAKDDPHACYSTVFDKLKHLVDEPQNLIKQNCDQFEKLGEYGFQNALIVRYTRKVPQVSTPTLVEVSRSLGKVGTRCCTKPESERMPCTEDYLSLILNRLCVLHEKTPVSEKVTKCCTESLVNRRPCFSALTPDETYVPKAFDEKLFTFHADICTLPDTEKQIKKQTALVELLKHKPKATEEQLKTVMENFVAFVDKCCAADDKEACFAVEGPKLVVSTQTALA
Chain of Fibroblast growth factor 2 (Homo sapiens) (P09038 whole entry, looked up): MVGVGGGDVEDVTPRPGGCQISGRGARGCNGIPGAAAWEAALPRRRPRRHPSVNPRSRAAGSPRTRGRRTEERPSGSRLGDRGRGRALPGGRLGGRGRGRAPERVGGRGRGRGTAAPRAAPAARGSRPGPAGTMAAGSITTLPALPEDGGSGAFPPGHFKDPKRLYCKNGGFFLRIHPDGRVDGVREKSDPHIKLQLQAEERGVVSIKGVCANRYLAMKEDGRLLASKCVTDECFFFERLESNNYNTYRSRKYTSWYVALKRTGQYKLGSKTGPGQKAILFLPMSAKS
Chain of Follistatin (Homo sapiens) (P19883 whole entry, looked up): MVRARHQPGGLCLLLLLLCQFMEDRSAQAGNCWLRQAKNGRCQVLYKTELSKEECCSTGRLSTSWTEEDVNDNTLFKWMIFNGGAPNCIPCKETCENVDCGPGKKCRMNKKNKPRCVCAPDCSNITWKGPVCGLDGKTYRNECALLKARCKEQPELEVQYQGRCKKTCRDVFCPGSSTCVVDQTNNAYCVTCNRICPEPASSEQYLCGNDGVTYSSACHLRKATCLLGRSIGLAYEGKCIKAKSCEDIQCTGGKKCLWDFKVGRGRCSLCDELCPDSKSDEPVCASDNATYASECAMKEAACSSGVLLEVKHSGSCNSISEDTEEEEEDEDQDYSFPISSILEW

Consider `CC(C)[Si]1(C(C)C)O[C@@H](c2ccccc2)c2cc(-c3ccc(-c4ccc(Cl)c(Cl)c4)o3)nc(-c3ccccc3)c21`, for which the composite z-score with Albumin (Bos taurus) is 0.473; in assay [2], -0.0918; in [3] it was -0.133; in assay [4] it was 0.233; in assay [5] it was 0.308; in [6] it was 0.0588. Besides, the composite z-score is 0.278 in the assay with Sam68 (KHDRBS1); -0.432 in assay [7]; 0.989 in [8]; 2.46 in [9]; 0.361 in [10]; -0.289 in assay [11]. Further, the composite z-score in [12] is 0.291; in [13] it was -0.139; in assay [14] it was 0.0622; with Lefty1 it was -0.0995; in assay [16], 0.533. The composite Z-score in assay [1] was -0.0194 (inactive). Also, the z-score was -0.133 in [15] and -0.266 (inactive) in [17].
Regarding `CCCc1cc2c(n1Cc1cc(F)cc(F)c1)C(C)C1CN(C(=O)c3ccccc3)C(C)(C(=O)OC)C21` (stereo not given), the composite z-score with Albumin (Bos taurus) amounted to 1; in [2] it was 0.272; in assay [3], 0.341; in [4], 0.633; in [5] it was 3.26; in assay [6], 1.07. Also, the composite z-score in the assay with Sam68 (KHDRBS1) is 1.22; in assay [7], -0.255; in assay [8], 1.11; in assay [9], 2.15; in assay [10] it was 1.24; in [11] it was 2.09. Further, the composite z-score in assay [12] was 0.982; in [13], 0.542; in assay [14], -0.48; in the assay with Lefty1 it was -0.311; in assay [16] it was 1.01. In addition, in [1], the composite Z-score was 0.723 (inactive). In addition, the values for the z-score in assay [15] and in assay [17] were 1.24 and -1.15 (inactive), respectively.
As for `CC(C)C(O)C1C=CC2C(=O)N(c3ccccc3)C(=O)C2N1Nc1ccc([N+](=O)[O-])cc1` (stereo not given), the composite z-score in the assay with Albumin (Bos taurus) is 0.963; in [2], 1.2; in assay [3], 0.185; in assay [4], 0.719; in assay [5] it was 1.84; in assay [6] it was 0.894. Besides, the composite z-score in the assay on Sam68 (KHDRBS1) was 1.13; in [7] it was -0.565; in assay [8], 0.726; in assay [9], 0.663; in assay [10] it was 1.17; in assay [11], 0.774. Also, the composite z-score in assay [12] was 0.954; in assay [13], -0.197; in assay [14], -0.378; with Lefty1 it was -0.0809; in [16], 1.01. The composite Z-score in assay [1] is 2.65 (inactive). Also, the z-score in assay [15] was -0.0625; in [17] it was 1.18 (inactive).
Take `CN(C)CCCC[C@@H]1NC(=O)[C@H]2C[C@@H](C(=O)NCCCCCCN)[C@@H](c3ccc(O)cc3)N2C1=O`: the composite z-score with Albumin (Bos taurus) was 0.887; in assay [2], 0.665; in assay [3] it was 0.419; in assay [4], 0.35; in assay [5] it was 1.48; in assay [6] it was 1.09. The composite z-score with Sam68 (KHDRBS1) was 1.28; in assay [7], 1.04; in [8] it was 1.04; in assay [9] it was 2.07; in [10], 1.09; in assay [11] it was 0.333. For the same molecule, the composite z-score in assay [12] worked out at 0.977; in assay [13], 1.41; in assay [14], 1.82; in the assay with Lefty1 it was 1.67; in [16] it was 1.03. Further, the composite Z-score in [1] was 0.37 (inactive). In addition, the z-score in assay [15] was 0.462; in assay [17] it was 0.498 (inactive).
As for `O=C(CS)NCCCCCCNC(=O)[C@@H]1C[C@@H]2C(=O)NCC(=O)N2[C@@H]1c1cccc(OCCO)c1`, the composite z-score is -0.607 in the assay with Albumin (Bos taurus); -0.446 in assay [2]; -0.398 in assay [3]; 0.679 in assay [4]; 2.91 in [5]; 0.71 in assay [6]. Besides, the composite z-score with Sam68 (KHDRBS1) was determined as 0.318; in assay [7] it was 0.26; in assay [8], 0.625; in assay [9], 3.13; in assay [10] it was 1.23; in assay [11] it was 0.69. The composite z-score in assay [12] is -0.993; in [13], 0.998; in assay [14] it was 1.4; in the assay with Lefty1, -0.408; in assay [16] it was -0.56. Moreover, in assay [1], the composite Z-score is 0.359 (inactive). Also, the z-score in assay [15] was 0.609; in [17] it was -1.02 (inactive).
